Measurements reported in PubChem BioAssay.
Unmarked numbers belong to inactive results. For some of these results: Measured potencies and affinities stand elsewhere. The source made the active and inactive calls. Unless noted, no rule for the calls is given here.

Assays:
[1] = antimalarial activity against Dd2 strain (AID 2302;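 active = growth inhibition above 50% at the single 2 µM test dose, taken to imply half-maximal potency below 2 µM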;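 also: 0% = DMSO untreated growth and 100% = chloroquine plus artemisinin killed control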); conditions: P. falciparum Dd2 in RBCs, LDH growth readout, 72 h; at 2 µM; stronger effect = higher value
[2] = HepG2 cytotoxicity, primary screen, cytotoxicity control for P. falciparum antimalarial project, cell-based, ATP luminescence (AID 2303;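 active = inhibition above 50%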;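 also: 0% = DMSO wells and 100% = digitonin-killed cells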); conditions: HepG2 viability, 24-48 h, at 10 µM, stronger effect = higher value
[3] = biological target: L-lactate dehydrogenase (Plasmodium falciparum (isolate CDC / Honduras)) (UniProt Q27743); experiment: PfLDH activity inhibition – cell lysate, 3D7 strain, counter-screen for P. falciparum growth inhibition project (AID 2304);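 also: 0% = vehicle and 100% = reference inhibitor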; conditions: P. falciparum 3D7 crude extract, LDH APAD/NBT absorbance; at 2 µM; stronger effect = higher value
Sequence of L-lactate dehydrogenase (Plasmodium falciparum (isolate CDC / Honduras)) (Q27743 whole entry, looked up): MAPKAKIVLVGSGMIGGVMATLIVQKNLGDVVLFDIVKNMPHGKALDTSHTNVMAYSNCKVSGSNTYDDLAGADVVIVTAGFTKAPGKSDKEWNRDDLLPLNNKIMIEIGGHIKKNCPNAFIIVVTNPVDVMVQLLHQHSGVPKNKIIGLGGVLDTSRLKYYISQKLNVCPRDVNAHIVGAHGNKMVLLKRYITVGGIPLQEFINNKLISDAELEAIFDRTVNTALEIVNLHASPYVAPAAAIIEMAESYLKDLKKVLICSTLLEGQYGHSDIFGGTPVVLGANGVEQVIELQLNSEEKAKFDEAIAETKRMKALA

[4] = inhibition of 3D7 malaria parasite growth – strain 3D7 (AID 2306);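 also: 0% = DMSO wells and 100% = chloroquine plus artemisinin control wells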; conditions: P. falciparum 3D7 erythrocytic growth, LDH absorbance, 72 h; at 2 µM; stronger effect = higher value
[5] = biological target: Calcium-dependent protein kinase 1 (Plasmodium falciparum (isolate 3D7)) (UniProt P62344); experiment: PfCDPK1 kinase inhibitors, biochemical, TCAMS library (AID 1159585; cut-off not given, nearly all actives have IC50 up to about 0.98 µM;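 also: inhibitors leave more ATP so luminescence rises with inhibition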); conditions: recombinant PfCDPK1, Kinase-Glo ATP depletion luminescence
Sequence of Calcium-dependent protein kinase 1 (Plasmodium falciparum (isolate 3D7)) (P62344 whole entry, looked up): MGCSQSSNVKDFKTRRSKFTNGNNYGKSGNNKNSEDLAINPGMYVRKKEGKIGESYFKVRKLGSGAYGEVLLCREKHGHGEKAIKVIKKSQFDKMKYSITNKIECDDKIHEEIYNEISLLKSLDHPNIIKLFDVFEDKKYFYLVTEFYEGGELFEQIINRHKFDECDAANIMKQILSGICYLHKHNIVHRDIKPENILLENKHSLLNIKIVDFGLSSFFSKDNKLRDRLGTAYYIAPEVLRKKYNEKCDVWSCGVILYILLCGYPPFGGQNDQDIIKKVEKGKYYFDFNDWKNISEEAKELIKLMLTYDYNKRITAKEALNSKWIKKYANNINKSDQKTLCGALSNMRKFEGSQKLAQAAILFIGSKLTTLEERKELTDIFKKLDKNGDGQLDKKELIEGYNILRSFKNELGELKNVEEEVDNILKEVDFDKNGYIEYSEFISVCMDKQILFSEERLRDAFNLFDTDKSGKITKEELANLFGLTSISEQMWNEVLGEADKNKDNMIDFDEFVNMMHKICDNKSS

[6] = biological target: Plasmodium falciparum protein kinase 6 (PK6, PF3D7_1337100) (UniProt Q8IDW1); experiment: PfPK6 kinase inhibitors, biochemical, TCAMS library (AID 1159586); conditions: recombinant PfPK6, Kinase-Glo ATP depletion luminescence
Sequence of Plasmodium falciparum protein kinase 6 (PK6, PF3D7_1337100) (Q8IDW1 1-305): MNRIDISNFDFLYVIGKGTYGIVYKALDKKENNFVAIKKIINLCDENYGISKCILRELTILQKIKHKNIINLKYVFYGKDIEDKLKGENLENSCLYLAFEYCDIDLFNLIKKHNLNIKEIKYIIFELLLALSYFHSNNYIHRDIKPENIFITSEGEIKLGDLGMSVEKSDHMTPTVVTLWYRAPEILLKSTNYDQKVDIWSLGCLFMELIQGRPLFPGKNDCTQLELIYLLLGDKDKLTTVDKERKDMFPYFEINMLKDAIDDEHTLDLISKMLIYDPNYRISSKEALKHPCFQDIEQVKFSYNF

[7] = biological target: Protein kinase 7 (PK7), Plasmodium falciparum 3D7 (PF3D7_0213400) (UniProt Q7YTF7); experiment: inhibition of Plasmodium PK7 catalytic activity – biochemical, TCAMS antimalarial set, Kinase-Glo luminescence (AID 1159587); conditions: recombinant PfPK7, Kinase-Glo ATP depletion luminescence
Sequence of Protein kinase 7 (PK7), Plasmodium falciparum 3D7 (PF3D7_0213400) (Q7YTF7 1-343): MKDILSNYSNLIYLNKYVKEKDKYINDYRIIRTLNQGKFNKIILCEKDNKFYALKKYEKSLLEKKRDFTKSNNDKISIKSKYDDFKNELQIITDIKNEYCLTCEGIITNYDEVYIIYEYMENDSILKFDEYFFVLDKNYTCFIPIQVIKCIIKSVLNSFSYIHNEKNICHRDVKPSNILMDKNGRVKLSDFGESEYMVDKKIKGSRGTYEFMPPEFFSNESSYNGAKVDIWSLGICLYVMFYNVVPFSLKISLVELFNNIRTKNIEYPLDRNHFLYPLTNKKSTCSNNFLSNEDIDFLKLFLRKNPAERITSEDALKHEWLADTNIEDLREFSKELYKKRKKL

[8] = biological target: Calcium-dependent protein kinase 4 (Plasmodium falciparum (isolate 3D7)) (UniProt Q8IBS5); experiment: PfCDPK4 kinase inhibitors, biochemical, TCAMS library (AID 1159588; cut-off not given, nearly all actives have IC50 up to about 0.91 µM); conditions: recombinant PfCDPK4, Kinase-Glo ATP depletion luminescence
Sequence of Calcium-dependent protein kinase 4 (Plasmodium falciparum (isolate 3D7)) (Q8IBS5 whole entry, looked up): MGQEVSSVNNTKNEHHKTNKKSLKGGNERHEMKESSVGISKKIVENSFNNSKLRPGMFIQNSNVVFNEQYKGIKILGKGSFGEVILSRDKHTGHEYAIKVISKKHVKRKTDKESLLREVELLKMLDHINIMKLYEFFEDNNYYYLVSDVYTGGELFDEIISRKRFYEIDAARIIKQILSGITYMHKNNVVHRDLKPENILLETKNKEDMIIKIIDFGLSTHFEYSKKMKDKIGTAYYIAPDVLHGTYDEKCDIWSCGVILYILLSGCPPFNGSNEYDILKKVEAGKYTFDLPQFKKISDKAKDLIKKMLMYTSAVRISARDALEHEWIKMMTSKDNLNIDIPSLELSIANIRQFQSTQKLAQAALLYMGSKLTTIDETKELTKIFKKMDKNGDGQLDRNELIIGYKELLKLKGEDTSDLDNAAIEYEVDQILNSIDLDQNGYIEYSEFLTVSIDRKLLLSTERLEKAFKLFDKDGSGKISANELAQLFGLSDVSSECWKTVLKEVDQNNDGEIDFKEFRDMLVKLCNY

| Structure (SMILES) | growth inhibition [1] | inhibition [2] | inhibition [3] [%] | growth inhibition [4] | outcome [5] | outcome [6] | outcome [7] | outcome [8] |
| --- | --- | --- | --- | --- | --- | --- | --- | --- |
| Cc1ccc(C(NC(=O)c2ccccc2)c2ccc3cccnc3c2O)cc1 (stereo not given) | 72% (active) | 53% (active) | 7 | 92% (active) | inactive | inactive | inactive | inactive |
| COc1cccc(Nc2nc(Nc3cccc(C#N)c3)cc(C(F)(F)F)n2)c1 | 45% | 15% | 3 | 99% (active) | inactive | inactive | inactive | inactive |
| CC(=O)c1c(CC(=O)O)c2ccccc2n1O | -1% | 16% | -3 | 98% (active) | inactive | inactive | inactive | inactive |
| COCCn1c(C)nc2ccccc2c1=O | 67% (active) | -3% | -3 | 89% (active) | inactive | inactive | inactive | inactive |
| COc1ccc2ccccc2c1CNCCCCCCNCc1c(OC)ccc2ccccc12 | 35% | 99% (active) | -2 | 101% (active) | inactive | inactive | inactive | inactive |
| CC(C)CN1CCCN(Cc2cccc(NC(=O)c3cc4ccccc4s3)c2)CC1 | 6% | 5% | 0 | 87% (active) | inactive | inactive | inactive | inactive |
| CC(=O)Nc1ccc(C#Cc2ccc(-c3c(C)[nH]c(C)c(Cl)c3=O)cc2)cc1 | 78% (active) | -3% | -7 | 90% (active) | inactive | inactive | inactive | inactive |
| N#Cc1ccc2c(c1)CCN(CCC1CCC(Nc3ncnc4ccccc34)CC1)C2 (stereo not given) | 96% (active) | 65% (active) | -4 | 101% (active) | inactive | inactive | inactive | inactive |
| CC(=O)Nc1ccc(C(=O)Nc2cccc(-c3ccc(-c4nc5ccccc5[nH]4)s3)c2)cn1 | 91% (active) | 9% | 2 | 101% (active) | inactive | inactive | inactive | inactive |
| CCOC(=O)c1c(C)noc1Nc1cccc(C)c1C | -2% | 8% | 2 | 98% (active) | inactive | inactive | inactive | inactive |
| CCOCc1cnc(C)nc1NCC(=O)c1c(C)[nH]c2cc(C)ccc12 | 76% (active) | 8% | 4 | 89% (active) | inactive | inactive | inactive | inactive |
| Cc1ccc2nc(C)cc(NN=Cc3ccc([N+](=O)[O-])cc3)c2c1 | 15% | 10% | 3 | 102% (active) | inactive | inactive | inactive | inactive |
| CCN(CC)CCCCNc1cc(-c2[nH]c(-c3c(Cl)cccc3Cl)nc2-c2ccc3cc(OC)ccc3c2)ccn1 | 93% (active) | 23% | -5 | 95% (active) | inactive | inactive | inactive | inactive |
| COc1ccc(-c2csc(N(CCCN(C)C)C(=O)c3cc4c(C)nn(-c5ccccc5)c4s3)n2)cc1 | 16% | 100% (active) | -2 | 102% (active) | inactive | inactive | inactive | inactive |
| COc1ccc2c(NN=Cc3ccc(N(C)C)cc3)ccnc2c1 | 100% (active) | 12% | -1 | 102% (active) | inactive | inactive | inactive | inactive |
| Cn1cc(C2CCN(CCCCCNC(=O)/C=C/c3ccc(Cl)c(Cl)c3)CC2)c2cc(O)ccc21 | -2% | 11% | -2 | 94% (active) | inactive | inactive | inactive | inactive |
| c1ccc(-c2nc(NCCCn3ccnc3)cc(-c3ccncc3)n2)cc1 | 100% (active) | 42% | -8 | 103% (active) | inactive | inactive | inactive | inactive |
| O=C(c1csc(-c2cccnc2)n1)N1CCc2cc3nccc(N4CCN5CCC[C@H]5C4)c3cc21 | 78% (active) | -7% | -3 | 97% (active) | inactive | inactive | inactive | inactive |
| CN(CCC(CCN1CCC(c2c[nH]c3ccccc23)CC1)c1ccccc1)C(=O)Nc1ccc(Cl)c(Cl)c1 (stereo not given) | 21% | 50% (active) | 3 | 91% (active) | inactive | inactive | inactive | inactive |
| Cc1n[nH]c(C)c1C1CCN(CC2CCC(NC(=O)/C=C/c3ccc(Cl)c(Cl)c3)CC2)CC1 (stereo not given) | 53% (active) | 15% | 3 | 101% (active) | inactive | inactive | inactive | inactive |
